# Values joined by “and” are separate entries in the source; they are usually repeats but may differ in a detail not shown here. Identical values can stand only once. Results filed as inconclusive are left out. Where a call stands in place of a potency, no number is given. Active and inactive are the calls of the source. Unless noted, calls come from the whole dose curve; as a rule, active = well fitted curve in the direction sought with a large enough effect; inconclusive = small, poorly fitted or top-dose-only effect, or another doubt; inactive = no such curve, though single readings can be large; an effect the other way counts as inactive or inconclusive.
# Columns and labels:
# [1] = Cell Viability - Jurkat (AID 426;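 active = dose-dependent loss of cell ATP signal giving a full or clear fitted curve, ranked by lower potency value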;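 note: potency is the fitted concentration of half-maximal effect; cells exposed to compound for 40 hours at 37 °C before ATP read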); settings: qHTS
# Outline: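 Seed 5000 Jurkat E6-1 cells/well; add compound; incubate 40 hr at 37 °C; add CellTiter-Glo; wait 20 min at room temperature; read luminescence. Fit concentration-response with Hill equation for AC50.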
# [2] = Cell Viability - Hek293 (AID 427;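 active = compounds whose dose-response curve shows a full or clear partial loss of cell viability, called from curve shape rather than a numeric limit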;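 note: potency is the fitted concentration of half-maximal effect; cells exposed to compound for 40 hours at 37 °C before reading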); settings: qHTS
# Outline: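 qHTS, human embryonic kidney (adenovirus-transformed) cells; 40 hr cpd, 37 °C; CellTiter-Glo ATP luminescence. Norm: DMSO = 0, 100 uM tamoxifen = 100% inhibition. Hill-fit AC50.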
# [3] = Cell Viability - HUV-EC-C (AID 542); settings: HUV-EC-C endothelial cell viability, qHTS; series mostly up to 92.2 µM;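 note: cells exposed to compound for 40 hours; nearly all actives have a fitted effect of over 35% in size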
# Outline: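 Decrease in cellular ATP, quantified by luciferase luminescence, reflects toxicity in normal human vascular endothelial HUV-EC-C cells given compound for 40 hr in complete culture medium. Values are AC50s from concentration-response curves.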
# [4] = Cell Viability - H-4-II-E (AID 543); settings: H-4-II-E rat hepatoma viability; series mostly up to 92.2 µM;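 note: cells exposed to compound for 40 hours; nearly all actives have a fitted effect of over 35% in size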
# Outline: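 Here, cytotoxicity is measured in the rat hepatoma line H-4-II-E as loss of intracellular ATP after 40 hr compound treatment, detected by luciferase luminescence.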
# [5] = Cell Viability - SH-SY5Y (AID 544); settings: SH-SY5Y neuroblastoma cell viability; series mostly up to 92.2 µM;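 note: cells exposed to compound for 40 hours; nearly all actives have a fitted effect of over 55% in size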
# Outline: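 Cytotoxicity is scored as a concentration-dependent fall in intracellular ATP in human SH-SY5Y cells treated 40 hr in complete culture medium. Potency is expressed as AC50 from a Hill equation fit.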
# [6] = Cellular Toxicity (caspase-3) SHSY5Y (AID 657); settings: SH-SY5Y caspase-3 activation, DMSO zero, 10 µM staurosporine = 100%; series mostly up to 91.7 µM;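 note: cells exposed to compound for 16 hours at 37 °C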
# Outline: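 Luminescent caspase-3/7 readout (aminoluciferin release) in SH-SY5Y cells after 16 h compound exposure in complete medium. Activity scaled between DMSO basal and 10 uM staurosporine as 100%; concentration-response fitted to Hill equation for AC50.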
# [7] = Cellular Toxicity (caspase-3) SK-N-SH (AID 661); settings: SK-N-SH caspase-3 activation, qHTS, DMSO as zero, staurosporine as full; series mostly up to 91.7 µM
# Outline: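 Caspase 3/7 activation is measured as a luminescence increase from aminoluciferin released by substrate cleavage in SK-N-SH cells after 16 hr compound treatment; values are AC50 from concentration-response curves.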
# [8] = Cellular Toxicity (caspase-3) H-4-II-E (AID 663); settings: H-4-II-E rat hepatoma; Potency: caspase-3 activation; series mostly up to 92.2 µM;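 note: cells exposed to compound for 16 hr before readout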
# Outline: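 Apoptosis induction is scored as increased luminescence from caspase 3/7 substrate cleavage in rat hepatoma H-4-II-E cells exposed to compound for 16 hr. Activity is scaled between DMSO and 100 uM tamoxifen.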
# [9] = Cellular Toxicity (caspase-3) N2a (AID 665); settings: N2a cells, luminescence, normalized: DMSO 0%, 10 µM staurosporine 100%; series mostly up to 92.2 µM;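 note: compound exposure lasted 16 h at 37 °C before readout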
# Outline: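 Plated mouse neuroblastoma N2a cells received titrated compounds for 16 h in complete medium. Caspase activity was then detected with a peptide-aminoluciferin luminescent reagent.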
# [10] = Cellular Toxicity (caspase-3) NIH 3T3 (AID 666); settings: NIH 3T3 caspase-3 activation, apoptosis/toxicity, 0% DMSO, 100% is 100 µM tamoxifen; series mostly up to 92.2 µM;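 note: caspase signal read after 16 h compound exposure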
# Outline: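 Concentration-response qHTS in NIH 3T3 mouse fibroblasts scores caspase-3/7 activation as rising luminescence after 16 hr compound exposure. Signals are scaled between DMSO-only and 100 uM tamoxifen.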
# [11] = Cell Viability - LYMP1-002 - Assay at 16 hr (AID 948); settings: LYMP1-002 lymphoblastoid cell viability; series mostly up to 92.2 µM
# Outline: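 LYMP1-002 human lymphoblastoid cells, 2500/well; 5 hr 37 C; cpd 16 hr 37 C; CellTiter-Glo 30 min RT; luminescence (ATP). Concentration-response, Hill-fit AC50. Pos ctrl tetraoctylammonium bromide.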
# [12] = MultiTox-Fluor Cytotoxicity Assay - LYMP1-002 - Live Cells (AID 955); settings: LYMP1-002 lymphoblastoid live-cell protease fluorescence viability; series mostly up to 46.1 µM
# Outline: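 Cytotoxicity in the human lymphoblastoid line LYMP1-002 is measured as loss of live-cell protease activity after 16 h treatment in complete culture medium. AC50 is derived from Hill-equation fits of qHTS concentration-response data.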
# [13] = MultiTox-Fluor Cytotoxicity Assay - LYMP1-003 - Dead Cells (AID 961); settings: LYMP1-003 lymphoblastoid cells, dead-cell protease fluorescence; series mostly up to 92.2 µM;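 note: cells exposed to compound for 16 h at 37 °C; nearly all actives have a fitted effect of over 70% in size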
# Outline: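 LYMP1-003 lymphoblastoid, 2500 cells/well, 5 hr settle then 16 hr cpd at 37 C; MultiTox-Fluor reagent 60 min RT; Ex/Em 485/520 dead-cell signal; norm. DMSO = 0%, 15 uM tetraoctylammonium bromide = 100%; Hill AC50.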
# [14] = Cell Viability - LYMP2-003 (AID 965); settings: LYMP2-003 lymphoblastoid cell viability; series mostly up to 92.2 µM;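 note: cells exposed to compounds for 24 h before reading; nearly all actives have a fitted effect of over 50% in size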
# Outline: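 CellTiter-Glo luminescence (cellular ATP) after 24 h compound exposure at 37 C in complete medium; 2500 cells/well, 5 h settling beforehand. Concentration-response fitted to standard Hill equation for AC50. Tetraoctylammonium bromide served as positive control.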
# [15] = Cell Viability - LYMP2-018 (AID 985); settings: LYMP2-018 lymphoblastoid cells, viability (qHTS); series mostly up to 92.2 µM;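 note: compound exposure lasted 24 hr at 37 °C; nearly all actives have a fitted effect of over 50% in size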
# Outline: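 Acute cytotoxicity is scored as a concentration-dependent drop in intracellular ATP after 24 hr exposure of the lymphoblastoid line in complete culture medium, measured by luciferase luminescence. Potency is expressed as AC50 from Hill modelling.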
# [16] = Cell Viability - LYMP2-020 (AID 986); settings: series mostly up to 92.2 µM; note: nearly all actives have a fitted effect of over 55% in size
# Outline: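 Acute cytotoxicity in a human lymphoblastoid line is scored as a concentration-dependent fall in cellular ATP after 24 hr at 37 C in complete medium. The positive control is tetraoctylammonium bromide, and potency is given as Hill-fit AC50.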
# [17] = Cell Viability - LYMP2-022 (AID 987); settings: LYMP2-022 lymphoblastoid cell viability; series mostly up to 92.2 µM;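 note: cells exposed to compound for 24 hr; nearly all actives have a fitted effect of over 55% in size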
# Outline: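 Acute toxicity in a human lymphoblastoid line is scored as decreased intracellular ATP after 24 hr compound treatment at 37 C. ATP is measured by CellTiter-Glo luminescence; curves are fitted with the Hill equation to give AC50.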
# [18] = Cell Viability - LYMP2-024 (AID 988); settings: LYMP2-024 lymphoblastoid cell viability; series mostly up to 92.2 µM;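 note: cells exposed to compound for 24 hr at 37 °C; nearly all actives have a fitted effect of over 60% in size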
# Outline: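 Acute toxicity is measured as concentration-dependent loss of intracellular ATP in a human lymphoblastoid line treated 24 hours at 37 C. Luciferase luminescence quantifies ATP; AC50 values come from standard Hill-equation modelling.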
# [19] = qHTS assay for small molecule antagonists of retinoid X receptor alpha signaling (AID 588546); settings: HEK293T RXRa-UAS-bla, beta-lactamase ratio, antagonist mode; measured here: W530 green channel, cytotoxicity proxy;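 note: cells stimulated with 9-cis-retinoic acid as agonist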
# Outline: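 Beta-lactamase reporter inhibition, read as CCF4 fluorescence ratio (ex 405, em 460/530 nm) after 2 h at RT. HEK293T UAS-bla cells, 2500/well, were stimulated with 9-cis-RA at 500 or 100 nM final alongside test compound for 18 h at 37 C.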
# [20] = qHTS assay for cell viability of HEK293 cells (AID 743288); settings: ATP luminescence (CellTiter-Glo), 18 h; max response: stronger effect = lower value; note: nearly all actives have a fitted effect of over 50% in size
# Outline: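 Environmental chemicals tested in qHTS format against parental HEK293 cells; 18 h treatment, 37 C; read-out ATP luminescence (CellTiter-Glo), 30 min RT development.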
SMILES,Potency [1],Potency [2],outcome [3],Potency [4],Potency [5],outcome [6],outcome [7],Potency [8],outcome [9],outcome [10],Potency [11],Potency [12],Potency [13],Potency [14],Potency [15],Potency [16],Potency [17],Potency [18],max response [19],max response [20]
COc1ccc2nc(N)sc2c1,> 92 µM (inactive),> 92 µM (inactive),inactive,inactive,inactive,inactive,inactive,inactive,inactive,inactive,inactive,inactive,inactive,inactive,inactive,inactive,inactive,inactive,-1.24% and 0.0893%,3.97% (inactive) and -4.38% (inactive)
C=CCOC(=O)c1ccccc1C(=O)OCC=C,> 92 µM (inactive),> 92 µM (inactive),inactive,inactive,inactive,inactive,inactive,inactive,inactive,inactive,inactive,inactive,inactive,inactive,inactive,inactive,inactive,inactive,-4.9% and -9.66%,7.73% (inactive) and -19.3% (inactive)
COc1c2ccoc2cc2oc(=O)ccc12,> 92 µM (inactive),> 92 µM (inactive),inactive,inactive,inactive,inactive,inactive,inactive,inactive,inactive,inactive,inactive,inactive,inactive,inactive,inactive,inactive,inactive,-1.57%,-2.26% (inactive)
O=NO,> 92 µM (inactive),> 92 µM (inactive),inactive,inactive,inactive,inactive,inactive,inactive,inactive,inactive,inactive,inactive,inactive,inactive,inactive,inactive,inactive,inactive,-4.23% and -6.24%,0.172% (inactive) and -0.275% (inactive)
Nc1ccc(S(=O)(=O)O)cc1,> 92 µM (inactive),> 92 µM (inactive),inactive,inactive,inactive,inactive,inactive,inactive,inactive,inactive,inactive,inactive,inactive,inactive,inactive,inactive,inactive,inactive,-0.278%,-3.43% (inactive) and 3.86% (inactive)
CCO[Si](CCCN)(OCC)OCC,> 92 µM (inactive),> 92 µM (inactive),inactive,inactive,inactive,inactive,inactive,inactive,inactive,inactive,inactive,inactive,inactive,inactive,inactive,inactive,inactive,inactive,-0.81% and -5.53%,-4.38% (inactive) and -9.06% (inactive)
O=C(O)CC(C(=O)O)C(CC(=O)O)C(=O)O (stereo not given),> 92 µM (inactive),> 92 µM (inactive),inactive,inactive,inactive,inactive,inactive,inactive,inactive,inactive,inactive,inactive,inactive,inactive,inactive,inactive,inactive,inactive,3.1% and -5.42%,-0.385% (inactive) and -19.1% (inactive)
Clc1cc(Cl)c(Cl)c(Cl)c1Cl,> 92 µM (inactive),> 92 µM (inactive),inactive,inactive,inactive,inactive,inactive,inactive,inactive,inactive,inactive,inactive,inactive,inactive,inactive,inactive,inactive,inactive,-5.69% and -1.37%,-16.4% (inactive) and -15.3% (inactive)
CCCCC(CC)CN (stereo not given),> 92 µM (inactive),> 92 µM (inactive),inactive,inactive,inactive,inactive,inactive,inactive,inactive,inactive,inactive,inactive,inactive,inactive,inactive,inactive,inactive,inactive,-4.73% and -4.29%,2.8% (inactive) and -10% (inactive)
COC(=O)c1ccc(C=O)cc1,> 92 µM (inactive),> 92 µM (inactive),inactive,inactive,inactive,inactive,inactive,inactive,inactive,inactive,inactive,inactive,inactive,inactive,inactive,inactive,inactive,inactive,-1.3% and -26.3%,-15.6% (inactive) and -6.77% (inactive)
c1ccc2c(c1)c1cccc3ccc4cccc2c4c31,> 92 µM (inactive),> 92 µM (inactive),inactive,inactive,inactive,inactive,inactive,inactive,inactive,inactive,inactive,inactive,inactive,inactive,inactive,inactive,inactive,inactive,-0.47% and 10%,0.963% (inactive) and -16.2% (inactive)
Cc1ccc(N)c([N+](=O)[O-])c1,> 92 µM (inactive),> 92 µM (inactive),inactive,inactive,inactive,inactive,inactive,inactive,inactive,inactive,inactive,inactive,inactive,inactive,inactive,inactive,inactive,inactive,-10.8% and -10%,-10.6% (inactive) and -7.86% (inactive)
